In the library only some 32% were active in any assay of this set; here they are far more common.
PostGolgi yeast = growth inhibition of a yeast mutant, post-Golgi transport screen. post-Golgi transport phenotypic cell assay. actives 0.9% (n = 98,000). AID 739. inhibition, % at 10 µM;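 also: yeast cells grown in 1536-well plates; yeast grown about 18 h at 30C before absorbance read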
CYP2C19 inhib = inhibitors of human CYP2C19; actives 21% (n = 96,000); P33261; CYP2C19 Supersomes, luciferin-H EGE luminescence, 30 min; inhibition, % at 5 µM;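 active = CYP2C19 inhibition above a set limit at 5 µM in the primary screen, cut at about 50% in these data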;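 also: plate controls were negative control wells for no effect and 2.5 mM tranylcypromine positive control for full effect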
Target sequence (P33261 whole entry, looked up): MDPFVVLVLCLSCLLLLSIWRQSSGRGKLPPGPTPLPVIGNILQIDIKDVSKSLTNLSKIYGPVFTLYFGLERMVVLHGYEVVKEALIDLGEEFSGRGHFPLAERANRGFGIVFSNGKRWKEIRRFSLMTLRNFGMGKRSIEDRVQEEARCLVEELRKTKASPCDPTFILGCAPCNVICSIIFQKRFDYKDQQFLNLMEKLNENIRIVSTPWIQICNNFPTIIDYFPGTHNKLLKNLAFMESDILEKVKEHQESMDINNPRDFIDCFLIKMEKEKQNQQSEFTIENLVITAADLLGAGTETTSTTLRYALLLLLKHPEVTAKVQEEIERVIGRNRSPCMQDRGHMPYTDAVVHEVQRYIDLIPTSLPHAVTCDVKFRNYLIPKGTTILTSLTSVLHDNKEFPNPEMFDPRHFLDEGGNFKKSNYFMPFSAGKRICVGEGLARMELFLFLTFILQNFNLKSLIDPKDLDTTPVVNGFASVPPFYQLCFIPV
PostGolgi ctrl = growth of the yeast control strain, post-Golgi counter-screen; actives 5% (n = 98,000); inhibition, % at 10 µM; AID 738; efflux-deficient yeast background strain, growth absorbance A615, 16 h
CYP2C9 act = increases human cytochrome P450 2C9 activity | P11712 | recombinant CYP2C9, luciferin-H conversion, luminescence; hits give high values; factor 1 = untreated enzyme, 0 = blocked | activation factor at 5 µM | actives 1.4% (n = 96,000) | AID 1024;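 active = activation factor of 2 or more for CYP2C9 at a 5 µM dose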;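 also: 0 = sulfaphenazole-blocked wells and 1 = vehicle-only wells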
CYP2C9 inh = human CYP2C9 inhibition; P11712; CYP2C9 Supersomes, luciferin-H conversion, luminescence; inhibition, % at 5 µM; actives 20% (n = 96,000);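 active = blocking of liver enzyme CYP2C9 beyond about 50% at 5 µM, limit read from the data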
CYP2C19 activ = activators of human cytochrome P450 2C19; P33261; recombinant CYP2C19, luciferin-H EGE luminescence; hits give high values; 0 = fully inhibited enzyme, 1 = untreated enzyme; activation factor at 5 µM; 96,000 tested, under 10 active; AID 1025;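 active = activation factor of at least 2 at 5 µM in the primary screen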;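 also: 0 = wells with 2.5 mM tranylcypromine and 1 = vehicle-only wells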
The depositor's hits bear a star; nt = no result given. Rule as the data show it, unless noted: active = inhibition above about 30%; inactive = the rest.

SMILES	PostGolgi yeast	CYP2C19 inhib	PostGolgi ctrl	CYP2C9 act	CYP2C9 inh	CYP2C19 activ
CCOC(=O)c1ccc(NC(=O)Cn2cc3c(n2)CCC(C)C3)cc1 (stereo not given)	1	19	1	0.9	11	0.8
CC(C)=CCC(C)(C)C1OCCN1C(=O)c1ccccc1 (stereo not given)	-10	71*	17	0.6	44	0.3
O=S(=O)(N1CCCCC1)N1CCCN(S(=O)(=O)N2CCCCC2)CC1	3	25	14	0.5	50*	0.7
Cc1cccc(N(C)S(=O)(=O)c2ccc3[nH]c(=O)c(=O)[nH]c3c2)c1	-8	-3	3	0.5	49	1
CCOC(=O)C(Oc1ccc2c(-c3ccc(OC)cc3)cc(=O)oc2c1C)c1ccccc1 (stereo not given)	4	23	0	0.2	78*	0.8
COC(=O)c1cccc(Nc2nc3ccccc3nc2C)c1	16	14	53*	0.6	44	0.9
O=C(NCCN1CCOCC1)c1ccc2c(c1)N(Cc1ccccc1)CCS2	6	54*	-3	0.4	63*	0.5
CC(C)CNC(=O)C1CCN(c2ccc(S(=O)(=O)N3CCOCC3)cc2)CC1	19	-14	5	0.7	28	1.1
Cc1c(C(=O)N2CCC(C)CC2)sc2ncnc(N3CCN(c4ccccc4)CC3)c12	-5	66*	22	0.1	95*	0.3
CCOC(=O)N1CCN(C(=O)C2CCCN(S(=O)(=O)c3cc(C)ccc3OC)C2)CC1 (stereo not given)	0	17	-2	0.9	14	0.8
Cc1onc(-c2c(Cl)cccc2Cl)c1C(=O)N1CCc2ccccc2C1	5	77*	23	0.3	73*	0.2
CCCC1CCc2c(sc(N)c2C(N)=O)C1 (stereo not given)	31*	68*	8	0.3	69*	0.3
Cc1cc(Cl)ccc1OCCCC(=O)N1CCCc2ccccc21	-7	21	12	0.8	21	0.8
O=C(Nc1ccc2c(c1)CCC2)C1CCCO1 (stereo not given)	-4	nt	19	nt	nt	nt
Cc1cccc(C)c1N1CCN(c2nc(N(C)C)oc(=O)c2C#N)CC1	1	95*	4	0.3	74*	0.1
FC(F)(F)C1=CC(c2ccc(Br)cc2)=NCCN1	6	10	14	0.9	11	0.9
O=C(COc1ccc(Cl)cc1Cl)N1CCCCCC1	1	29	7	1	0	0.7
CC1=C(C(=O)NCc2ccccc2)C(c2ccc(C)o2)n2ncnc2N1 (stereo not given)	-2	7	7	0.7	28	0.9
Cc1c(C#N)c(NC(=O)c2cccc(Cl)c2)n(Cc2ccccc2)c1C	0	-1	4	1	3	1
CC1CCN(CCCn2c(=S)[nH]c3ccccc3c2=O)CC1	1	4	-1	1.1	-13	1
COc1ccc(-c2noc(CN(C)S(=O)(=O)c3ccc(Cl)cc3)n2)cc1OC	-3	42	23	0.9	13	0.6
Cc1ccc(N(CC(=O)N/N=C/c2cc(C)n(-c3ccccc3)c2C)S(C)(=O)=O)c(C)c1	13	18	19	0.8	21	0.8
Cc1ccc(NC(C(N)=O)c2c(C)[nH]c(=O)[nH]c2=O)cc1 (stereo not given)	4	-4	8	0.9	5	1
CN(C)CCNS(=O)(=O)c1ccc(Cl)cc1	-6	nt	-8	nt	nt	nt
O=C(NCc1ccco1)C1CCCCN1S(=O)(=O)c1ccc(F)cc1 (stereo not given)	-7	61*	5	0.7	31	0.4
SMILES	PostGolgi yeast	CYP2C19 inhib	PostGolgi ctrl	CYP2C9 act	CYP2C9 inh	CYP2C19 activ
CCOC(=O)CSC1=NC(=O)/C(=C\c2ccc(Cl)cc2)S1	14	48	27	0.6	38	0.5
CCn1c(SCC(=O)NCCOC)nc2sc3c(c2c1=O)CCCC3	1	49	-3	0.2	80*	0.5
CC1CC(=O)C2=C(C1)Nc1ccccc1N(C(=O)COc1ccccc1)C2c1ccco1 (stereo not given)	-6	56*	1	0.5	48	0.4
CCCCSc1nnc2n(CCc3ccccc3)c(=O)c3c4c(sc3n12)COC(C)(C)C4	4	80*	29	0.5	51*	0.2
CC(=O)c1c(C)[nH]c(C(=O)NCc2ccccc2)c1C	-7	25	10	0.7	31	0.8
CCOc1ccc(N(CC(=O)OC)S(=O)(=O)c2ccc3c(c2)n(C)c(=O)c(=O)n3C)cc1	-6	11	12	0.4	56*	0.9

Source: PubChem BioAssay
